Assay in all cases: qHTS profiling for inhibitors of Plasmodium falciparum proliferation (AID 504749); also: nearly all actives have a fitted effect of over 60% in size
Holding throughout (conditions): P. falciparum in erythrocytes, SYBR Green DNA, 72 h; series mostly up to 28.7 µM
A general note: Quantitative high-throughput screening tests each substance at several concentrations.

One experiment concerns 7G8. The gist of the method:
(§1)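 P. falciparum-infected erythrocytes (0.3% parasitemia, 2.5% hematocrit final) were exposed to compounds for 72 h at 37 C in 5% CO2, then lysed with SYBR Green buffer overnight at room temperature; parasite DNA fluorescence was normalized to artemisinin and DMSO controls.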

A further experiment has as its system C2A. The gist of the method: as §1
The subject of another experiment is CP192. The gist of the method:
as §1

In a further experiment the test system is CP194. The gist of the method: as §1
Another experiment deals with CP203. The gist of the method: as §1
A further experiment has as its system CP217. The gist of the method: as §1
The test system of a further experiment is CP237. The gist of the method: as §1
Another experiment relates to CP266. The gist of the method:
as §1

The next experiment has as its system CP268. The gist of the method:
as §1

The subject of another experiment is CP269. The gist of the method:
as §1

For a further experiment, the system named is CP291. The gist of the method:
as §1

The next experiment concerns CP315. The gist of the method:
as §1

Another experiment deals with CP329. The gist of the method: as §1
Another experiment deals with DIV30. The gist of the method:
as §1

Another experiment deals with HB3. The gist of the method: as §1
The subject of the next experiment is JCK. The gist of the method:
as §1

Another experiment has as its system P94_40. The gist of the method: as §1
For another experiment, the system named is PC26. The gist of the method: as §1
Another experiment deals with SC27B. The gist of the method:
as §1

The next experiment has as its system TAB109. The gist of the method:
as §1

SMILES strings stand for the structures. Records with an inconclusive call do not appear. The source made the active and inactive calls. Calls follow the shape of the dose curve; as a rule, active = well fitted inhibition curve with a large enough effect; inconclusive = small, poorly fitted or top-dose-only effect; inactive = flat fitted curve, though single readings scatter. Numbered stars: 1 amine (or outer) side, 2 acyl side, 3 side chain; on linkers, the order of the positions; unused ones are H or OH. Bridge positions count the residues as written; N and C are the ends. Square brackets hold non-standard residues; d marks the D form. Peptide text beside a SMILES is read from it. * marks the point of attachment. ξ: configuration not given here. ΔAla(Z-3-ureido) = NC(=O)N/C=C(\N)C(=O)O; ξDab(CH2SO3H) = NC(CCNCS(=O)(=O)O)C(=O)O; X2 = NC1=NC(O)CC(C(N[*:1])C(=O)[*:2])N1; Heptanoyl(6-Me) = CC(C)CCCCC(=O)*; ξβ3hOrn = NCCCC(N)CC(=O)*; Orn = NCCC[CH](N)C(=O)O; Dab = NCC[CH](N)C(=O)O; Dap = NC[CH](N)C(=O)O

The record followed here is PubChem BioAssay (NCATS).
Potency is read from the fitted curve at half-maximal effect.

Turning to `CCC(C)C1NC(=O)C(CCNCS(=O)(=O)O)NC(=O)C(NC(=O)C(CCNCS(=O)(=O)O)NC(=O)C(NC(=O)C(CCNCS(=O)(=O)O)NC(=O)CCCCC(C)C)C(C)O)CCNC(=O)C(C(C)O)NC(=O)C(CCNCS(=O)(=O)O)NC(=O)C(CCNCS(=O)(=O)O)NC(=O)C(C(C)CC)NC1=O` (stereo not drawn) ({Heptanoyl(6-Me)}-[ξDab(CH2SO3H)]T[ξDab(CH2SO3H)][Dab][ξDab(CH2SO3H)]II[ξDab(CH2SO3H)][ξDab(CH2SO3H)]T; lactam 4-C; configuration not given here), the Potency entry with 7G8, in the experiment with C2A, in the experiment with CP192, with CP194, in the experiment on CP203 and in the experiment on CP217 was “inactive” each time. The Potency result with CP237, in the experiment with CP266, with CP268, in the experiment on CP269, with CP291 and with CP315 was “inactive” each time. Moreover, the Potency entry in the experiment on CP329, in the experiment with DIV30, with HB3, in the experiment with JCK, in the experiment on P94_40 and in the experiment on PC26 was “inactive” throughout. The Potency entry in the experiment on SC27B and with TAB109 was “inactive” throughout.
In the case of `CC1(C)C(/C=C/C=C/C=C/C=C2\N(CCCCS(=O)(=O)O)c3ccc4ccccc4c3C2(C)C)=[N+](CCCCS(=O)(=O)[O-])c2ccc3ccccc3c21`, the Potency entry in the experiment with 7G8, in the experiment with C2A, in the experiment on CP192, in the experiment with CP194, in the experiment with CP203 and in the experiment with CP237 was “inactive” each time. Further, the Potency result in the experiment on CP266, in the experiment on CP268, in the experiment on CP269, in the experiment with CP291, in the experiment on CP315 and in the experiment with CP329 was “inactive” each time. The Potency entry in the experiment with DIV30, in the experiment with HB3, in the experiment with JCK, with P94_40, in the experiment with PC26 and in the experiment on SC27B was “inactive” in each case. Also, the Potency result in the experiment on TAB109 was “inactive”.
Consider `CNCC(=O)NC(CCCN=C(N)N)C(=O)NC(C(=O)NC(Cc1ccc(O)cc1)C(=O)NC(C(=O)NC(Cc1cnc[nH]1)C(=O)N1CCCC1C(=O)NC(C)C(=O)O)C(C)C)C(C)C` (stereo not drawn), for which the Potency entry in the experiment with 7G8, in the experiment with C2A, in the experiment on CP192, in the experiment with CP194, in the experiment with CP203 and in the experiment with CP217 was “inactive” throughout. Besides, the Potency entry with CP237, in the experiment on CP266, in the experiment with CP268, in the experiment on CP269, with CP291 and with CP315 was “inactive” each time. The Potency result with CP329, in the experiment with DIV30, with HB3, in the experiment on JCK, in the experiment on P94_40 and in the experiment with PC26 was “inactive” each time. In addition, the Potency result in the experiment on SC27B and in the experiment with TAB109 was “inactive” each time.
Turning to `CCC(C)C1NC(=O)C(Cc2ccc(O)cc2)NC(=O)C(N)CSSCC(C(=O)N2CCCC2C(=O)NC(CC(C)C)C(=O)NCC(N)=O)NC(=O)C(CC(N)=O)NC(=O)C(CCC(N)=O)NC1=O` (stereo not drawn), the Potency result in the experiment on 7G8, with C2A, with CP192, with CP194, with CP203 and with CP217 was “inactive” in each case. Moreover, the Potency result in the experiment on CP237, in the experiment on CP266, in the experiment on CP268, in the experiment on CP269, with CP291 and in the experiment on CP315 was “inactive” each time. Also, the Potency result in the experiment with CP329, in the experiment with DIV30, in the experiment on HB3, in the experiment with JCK, in the experiment with P94_40 and with PC26 was “inactive” throughout. Moreover, the Potency entry in the experiment with SC27B and in the experiment with TAB109 was “inactive” each time.
For `CC(N)C(=O)NCC(=O)NC1CSSCC(C(=O)O)NC(=O)C(CO)NC(=O)C(C(C)O)NC(=O)C(Cc2ccccc2)NC(=O)C(C(C)O)NC(=O)C(CCCCN)NC(=O)C(Cc2c[nH]c3ccccc23)NC(=O)C(Cc2ccccc2)NC(=O)C(Cc2ccccc2)NC(=O)C(CC(N)=O)NC(=O)C(CCCCN)NC1=O` (stereo not drawn), the Potency entry in the experiment with 7G8, in the experiment with C2A, with CP192, with CP194, with CP203 and in the experiment on CP217 was “inactive” each time. Moreover, the Potency entry in the experiment on CP237, in the experiment on CP266, in the experiment with CP268, with CP269, in the experiment with CP291 and with CP315 was “inactive” in each case. The Potency result with CP329, with DIV30, in the experiment with HB3, in the experiment on JCK, in the experiment with P94_40 and in the experiment on PC26 was “inactive” in each case. Moreover, the Potency result in the experiment with SC27B and with TAB109 was “inactive” each time.
With `Cn1cc(O)nc1NC(=O)Nc1cccc(Cl)c1`, the Potency result with 7G8, in the experiment on C2A, in the experiment with CP192, in the experiment with CP194, in the experiment on CP203 and in the experiment with CP217 was “inactive” throughout. Moreover, the Potency entry in the experiment with CP237, in the experiment on CP266, in the experiment with CP268, in the experiment on CP269, in the experiment on CP291 and in the experiment with CP315 was “inactive” in each case. In addition, the Potency entry with DIV30, in the experiment with HB3, in the experiment on JCK, in the experiment with P94_40, in the experiment with PC26 and with SC27B was “inactive” throughout. Further, the Potency entry in the experiment with TAB109 was “inactive”.
Regarding `C=CC1=C(C(=O)O)N2C(=O)[C@@H](NC(=O)C(N=O)c3csc(N)n3)[C@H]2SC1` (stereo partly drawn), the Potency entry with 7G8, with C2A, in the experiment on CP192, with CP194, with CP203 and in the experiment on CP217 was “inactive” in each case. Also, the Potency entry in the experiment with CP237, in the experiment with CP266, with CP268, in the experiment on CP269, in the experiment with CP291 and in the experiment with CP315 was “inactive” in each case. For the same compound, the Potency result in the experiment on CP329, in the experiment on DIV30, in the experiment with HB3, with JCK, in the experiment on P94_40 and with PC26 was “inactive” each time. The Potency result with SC27B and with TAB109 was “inactive” each time.
As to `COc1ccc(-c2nc3ccc(C4=C(C)CC(=O)NN4)cc3[nH]2)cc1`, the Potency with 7G8 was 8910 nM (active). The Potency entry with CP192, in the experiment with CP217, in the experiment with CP266, with CP291, in the experiment on CP315 and in the experiment on CP329 was “inactive” throughout. For the same compound, the Potency result with HB3, in the experiment on JCK and with P94_40 was “inactive” each time.
With `CC(C)CC1NC(=O)C(CCCN)NC(=O)C(C(C)C)NC(=O)C2CCCN2C(=O)C(Cc2ccccc2)NC(=O)C(CC(C)C)NC(=O)C(CCCN)NC(=O)C(C(C)C)NC(=O)C2CCCN2C(=O)C(Cc2ccccc2)NC1=O` (stereo not drawn) (cyclo(FPV[Orn]LFPV[Orn]L); configuration not given here), the Potency in the experiment on 7G8 was 0.3 nM (active); in the experiment on C2A, 2.5 nM (active); with CP192, 1.7 nM (active); in the experiment on CP194, 1.3 nM (active); in the experiment with CP203, 1.3 nM (active); in the experiment on CP217, 2.2 nM (active). Moreover, the Potency is 0.9 nM (active) with CP237; 1.9 nM (active) with CP266; 13.5 nM (active) in the experiment on CP268; 1.3 nM (active) in the experiment with CP269; 0.4 nM (active) in the experiment with CP291; 1.7 nM (active) with CP315. The Potency was 1.9 nM (active) with CP329; 0.4 nM (active) in the experiment on DIV30; 3.5 nM (active) in the experiment on HB3; 56.2 nM (active) with JCK; 0.4 nM (active) in the experiment on P94_40; 1.1 nM (active) in the experiment on PC26. Also, the Potency with SC27B was 6.3 nM (active); in the experiment on TAB109, 1.1 nM (active).
With `NCCCC(N)CC(=O)NC1CNC(=O)C(C2CC(O)N=C(N)N2)NC(=O)/C(=C/NC(N)=O)NC(=O)C(CO)NC(=O)C(CO)NC1=O` (stereo not drawn) (ξβ3hOrn-[Dap]SS[ΔAla(Z-3-ureido)][X2]; lactam 1-C; configuration not given here), the Potency entry in the experiment on 7G8, in the experiment on C2A, in the experiment with CP192, in the experiment on CP194, with CP203 and with CP217 was “inactive” throughout. Further, the Potency result in the experiment on CP237, in the experiment on CP266, in the experiment on CP268, in the experiment with CP269, in the experiment on CP291 and with CP315 was “inactive” each time. The Potency entry with CP329, in the experiment with DIV30, in the experiment with HB3, in the experiment with JCK, in the experiment with P94_40 and in the experiment with PC26 was “inactive” in each case. Also, the Potency result in the experiment with SC27B and in the experiment on TAB109 was “inactive” in each case.
